The values below come from PubChem BioAssay (NCATS).

A short description of assay [1]: qHTS for Inhibitors of Plasmodium falciparum (DD2) proliferation (AID 504314).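 Note: parasite DNA measured by SYBR Green fluorescence after red cell lysis; plate controls were DMSO vehicle for no effect and artemisinin wells for full effect.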 A digest of the protocol: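 Quantitative HTS growth inhibition: SYBR Green I binding to parasite DNA after 72 h drug exposure of infected erythrocytes (0.3% parasitemia, 2.5% hematocrit). Signals normalized per plate to inhibitor and vehicle wells.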
In general terms: In qHTS, concentration-response curves come from the screen itself.

The nature of assay [2]: qHTS for Inhibitors of Plasmodium falciparum (GB4) proliferation (AID 504315).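 Note: 0% = DMSO vehicle and -100% = 0.29 µM artemisinin control; nearly all actives have a fitted effect of over 50% in size.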 Put shortly: (§1)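 Erythrocytes infected with P. falciparum line (0.3% parasitemia, 2.5% hematocrit final) incubated with compounds 72 h at 37 °C, 5% CO2; SYBR Green lysis buffer added, fluorescence read next day. Normalized to 0.29 uM artemisinin and DMSO.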
Assay [3] is described as follows: qHTS for Inhibitors of Plasmodium falciparum (CP250) proliferation (AID 504320).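 Note: plate controls were DMSO vehicle for no effect and 0.29 µM artemisinin control for full effect.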 A digest of the protocol: as §1
Assay [4] addresses Atrial natriuretic peptide receptor 1 (Homo sapiens) (UniProt P16066). Kind of assay: Natriuretic polypeptide receptor (hNpr1) antagonism - Pilot CMLD screen (AID 1347052; calls by dose curve;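 note: HEK293 cells with hNpr1 stimulated by hNppA peptide at 0.1 nM; cGMP level read as GloSensor luciferase luminescence after agonist stimulation; series mostly up to about 9.2 µM; % is set by controls: 0 for no effect and ±100 for the full control effect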).
Assay [5] deals with Cytochrome P450 2C9 (Homo sapiens) (UniProt P11712). As to the kind of experiment: qHTS Assay for Inhibitors and Substrates of Cytochrome P450 2C9 (AID 883). Note: % is set by controls: 0 for no effect and ±100 for the full control effect; nearly all actives have a fitted effect of over 60% in size. Put shortly: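 Human CYP2C9 (10nM) with Luciferin-H at 100uM (its KM) in 25mM KPO4; compound preincubated 10 min at 37C, then NADPH regeneration for 60 min at 37C. Luciferin read by luminescence after detection reagent; normalized to 57uM sulphaphenazole as full inhibition.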

The target in assay [6] is Cytochrome P450 2D6 (Homo sapiens) (UniProt P10635). Kind of assay: qHTS Assay for Inhibitors and Substrates of Cytochrome P450 2D6 (AID 891).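 Note: luciferin methyl ether substrate demethylated by CYP2D6 with NADPH regeneration; % is set by controls: 0 for no effect and ±100 for the full control effect; nearly all actives have a fitted effect of over 60% in size.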 Put shortly: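 Human CYP2D6 (5 nM) with 30 uM Luciferin-ME EGE (at Km) in 100 mM KPO4, compound preincubated 10 min, then NADPH regeneration system for 60 min at room temperature. Luciferin read by luminescence; normalized to 1.43 uM quinidine.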

The target of assay [7] is Cytochrome P450 2C19 (Homo sapiens) (UniProt P33261). Kind of assay: qHTS Assay for Inhibitors and Substrates of Cytochrome P450 2C19 (AID 899). For activity, negative = inhibition: % is set by controls: 0 for no effect and ±100 for the full control effect. Note: nearly all actives have a fitted effect of over 60% in size. Note: potency is the fitted concentration of half-maximal effect. Put shortly:
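5 nM human CYP2C19 with 10uM Luciferin-H EGE (at KM) in 50mM KPO4, compound preincubated 10 min at 37C, then NADPH regeneration for 60 min at 37C. Luciferin read by luminescence after detection reagent; normalized to 57uM ketoconazole as full inhibition.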

Assay [8] in a line: qHTS for Inhibitors of Plasmodium falciparum (7G8) proliferation (AID 504316).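 Note: series mostly up to about 6.7 µM; 0% = DMSO vehicle and -100% = 0.29 µM artemisinin full kill; nearly all actives have a fitted effect of over 65% in size.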 A digest of the protocol: as §1
The nature of assay [9]: qHTS for Inhibitors of Plasmodium falciparum (HB3) proliferation (AID 504318).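 Note: 0% = DMSO vehicle and -100% = artemisinin control; nearly all actives have a fitted effect of over 60% in size.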 A digest of the protocol:
as §1

The target in assay [10] is Cytochrome P450 3A4 (Homo sapiens) (UniProt P08684). Kind of assay: qHTS Assay for Activators of Cytochrome P450 3A4 (AID 885). Note: nearly all actives have a fitted effect of over 65% in size. Put shortly: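 Steps: enzyme/substrate mix dispensed; compound added, 10 min RT; NADPH regeneration solution added, 60 min RT; luciferin detection buffer stops reaction; 20 min later luminescence measured.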

Unmarked numbers belong to inactive results. Results filed as inconclusive are left out. The source made the active and inactive calls. Unless noted, calls come from the whole dose curve; as a rule, active = well fitted curve in the direction sought with a large enough effect; inconclusive = small, poorly fitted or top-dose-only effect, or another doubt; inactive = no such curve, though single readings can be large; an effect the other way counts as inactive or inconclusive.

Chain of Atrial natriuretic peptide receptor 1 (Homo sapiens) (P16066 whole entry, looked up): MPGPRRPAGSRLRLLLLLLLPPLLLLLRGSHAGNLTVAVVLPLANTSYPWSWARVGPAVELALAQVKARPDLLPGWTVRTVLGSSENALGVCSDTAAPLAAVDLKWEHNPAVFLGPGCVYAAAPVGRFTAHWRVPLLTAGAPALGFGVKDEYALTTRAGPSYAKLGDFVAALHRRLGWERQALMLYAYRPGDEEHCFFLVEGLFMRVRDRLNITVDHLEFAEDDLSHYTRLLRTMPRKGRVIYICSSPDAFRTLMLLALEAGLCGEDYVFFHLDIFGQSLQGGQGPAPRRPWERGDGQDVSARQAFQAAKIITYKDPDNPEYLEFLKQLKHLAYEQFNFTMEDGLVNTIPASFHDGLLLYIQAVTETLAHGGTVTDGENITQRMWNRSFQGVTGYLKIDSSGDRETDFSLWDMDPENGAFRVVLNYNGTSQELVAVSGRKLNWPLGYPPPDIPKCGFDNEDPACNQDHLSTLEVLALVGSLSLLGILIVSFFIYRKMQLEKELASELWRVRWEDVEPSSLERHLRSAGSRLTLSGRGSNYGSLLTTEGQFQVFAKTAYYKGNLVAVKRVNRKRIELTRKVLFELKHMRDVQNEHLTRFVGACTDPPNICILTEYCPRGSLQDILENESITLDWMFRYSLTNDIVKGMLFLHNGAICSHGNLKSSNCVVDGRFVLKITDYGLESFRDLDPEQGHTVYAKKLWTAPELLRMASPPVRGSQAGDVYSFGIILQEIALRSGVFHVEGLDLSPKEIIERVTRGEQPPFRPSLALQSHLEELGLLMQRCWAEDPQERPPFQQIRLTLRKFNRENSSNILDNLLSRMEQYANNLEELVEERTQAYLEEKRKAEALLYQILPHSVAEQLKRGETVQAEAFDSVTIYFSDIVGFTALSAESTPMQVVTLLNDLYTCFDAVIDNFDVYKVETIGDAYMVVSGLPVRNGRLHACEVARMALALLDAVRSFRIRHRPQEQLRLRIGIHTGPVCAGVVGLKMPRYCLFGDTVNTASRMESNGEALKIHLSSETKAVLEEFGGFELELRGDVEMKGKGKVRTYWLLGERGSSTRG
Chain of Cytochrome P450 2C9 (Homo sapiens) (P11712 whole entry, looked up): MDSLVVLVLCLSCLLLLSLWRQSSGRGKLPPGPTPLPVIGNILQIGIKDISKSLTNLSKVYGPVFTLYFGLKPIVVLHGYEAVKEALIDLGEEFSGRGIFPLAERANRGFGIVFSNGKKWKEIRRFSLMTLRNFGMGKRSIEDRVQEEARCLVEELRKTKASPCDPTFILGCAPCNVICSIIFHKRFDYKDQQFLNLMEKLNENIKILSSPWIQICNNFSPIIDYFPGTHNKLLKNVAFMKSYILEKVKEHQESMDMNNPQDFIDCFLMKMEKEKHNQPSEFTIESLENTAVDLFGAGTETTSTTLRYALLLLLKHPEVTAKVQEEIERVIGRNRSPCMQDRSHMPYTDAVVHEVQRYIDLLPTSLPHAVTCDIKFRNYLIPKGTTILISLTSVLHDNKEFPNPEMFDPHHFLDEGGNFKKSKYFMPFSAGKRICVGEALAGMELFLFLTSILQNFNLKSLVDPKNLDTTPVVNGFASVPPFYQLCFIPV
Chain of Cytochrome P450 2C19 (Homo sapiens) (P33261 whole entry, looked up): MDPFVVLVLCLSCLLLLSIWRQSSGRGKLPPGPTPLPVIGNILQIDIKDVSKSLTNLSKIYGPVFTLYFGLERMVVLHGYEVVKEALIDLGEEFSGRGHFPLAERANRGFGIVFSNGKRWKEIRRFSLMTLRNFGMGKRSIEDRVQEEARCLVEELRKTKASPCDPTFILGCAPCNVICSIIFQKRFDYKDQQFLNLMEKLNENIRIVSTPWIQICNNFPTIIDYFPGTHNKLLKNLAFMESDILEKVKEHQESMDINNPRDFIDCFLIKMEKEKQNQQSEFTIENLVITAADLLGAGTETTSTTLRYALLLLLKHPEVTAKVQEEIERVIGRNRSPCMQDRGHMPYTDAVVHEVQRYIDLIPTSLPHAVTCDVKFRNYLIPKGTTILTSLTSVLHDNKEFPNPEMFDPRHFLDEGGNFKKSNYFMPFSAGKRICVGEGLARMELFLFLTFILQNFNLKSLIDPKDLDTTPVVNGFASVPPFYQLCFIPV
Chain of Cytochrome P450 2D6 (Homo sapiens) (P10635 whole entry, looked up): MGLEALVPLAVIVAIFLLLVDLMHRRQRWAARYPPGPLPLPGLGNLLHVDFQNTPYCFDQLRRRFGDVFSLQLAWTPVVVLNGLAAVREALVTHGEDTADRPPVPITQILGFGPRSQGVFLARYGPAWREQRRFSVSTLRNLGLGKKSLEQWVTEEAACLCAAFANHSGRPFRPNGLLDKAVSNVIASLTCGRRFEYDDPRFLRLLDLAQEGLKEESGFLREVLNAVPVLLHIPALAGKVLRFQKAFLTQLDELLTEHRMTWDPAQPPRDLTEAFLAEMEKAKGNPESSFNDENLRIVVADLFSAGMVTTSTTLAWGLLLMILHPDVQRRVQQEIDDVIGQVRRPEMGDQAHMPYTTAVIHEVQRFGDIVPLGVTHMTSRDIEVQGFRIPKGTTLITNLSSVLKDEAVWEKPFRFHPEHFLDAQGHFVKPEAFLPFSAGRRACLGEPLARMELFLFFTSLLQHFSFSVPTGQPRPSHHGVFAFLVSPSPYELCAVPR
Chain of Cytochrome P450 3A4 (Homo sapiens) (P08684 whole entry, looked up): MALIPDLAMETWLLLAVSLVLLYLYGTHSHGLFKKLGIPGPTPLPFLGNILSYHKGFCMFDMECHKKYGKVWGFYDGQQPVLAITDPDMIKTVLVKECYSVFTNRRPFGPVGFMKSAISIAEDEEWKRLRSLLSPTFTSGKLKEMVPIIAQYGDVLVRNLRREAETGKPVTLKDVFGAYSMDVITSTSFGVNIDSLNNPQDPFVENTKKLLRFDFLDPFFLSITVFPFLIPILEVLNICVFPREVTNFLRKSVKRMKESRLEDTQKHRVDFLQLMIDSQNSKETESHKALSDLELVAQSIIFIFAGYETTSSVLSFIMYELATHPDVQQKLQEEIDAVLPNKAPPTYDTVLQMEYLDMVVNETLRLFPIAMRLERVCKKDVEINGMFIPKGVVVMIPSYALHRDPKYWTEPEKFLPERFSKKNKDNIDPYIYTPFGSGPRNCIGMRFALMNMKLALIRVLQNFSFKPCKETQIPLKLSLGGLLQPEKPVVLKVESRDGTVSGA

As to `C=C(C(C)=O)C(O)c1ccccc1` (centres undefined), the Potency result in [1], in assay [2], in [3] and in [4] was “inactive” throughout.
In the case of `O=C(NN=C1C[C@@H](O)[C@H](O)[C@H]2[C@@H]3C(=O)N(C4CCCCC4)C(=O)[C@@H]3CC[C@@H]12)OCc1ccccc1`, the Potency entry in assay [1], in [2], in [3] and in assay [4] was “inactive” in each case.
Regarding `CC=CC(=O)C[C@H]1CC[C@@H](C)[C@@H](CCO)O1`, the Potency result in assay [1], in assay [2], in assay [3] and in [4] was “inactive” throughout.
Consider `COC(=O)[C@H](COC(C)(C)C)NC(=O)O[C@@H]1C(=O)c2ccc(OC)cc2O[C@H]1c1cccc(C(F)(F)F)c1`, for which the Potency result in [1], in assay [2], in assay [3] and in [4] was “inactive” throughout.
Regarding `C=CCOC(=O)N[C@H](c1ccc(-c2ccccc2)cc1)[C@H](C)C=CCC(=O)OC`, the Potency entry in [1], in assay [2], in assay [3] and in [4] was “inactive” in each case.
With `COC(=O)[C@@H]1C=C[C@H](C)[C@H](CCOc2ccccc2)O1`, the Potency result in assay [1], in assay [2], in assay [3] and in [4] was “inactive” each time.
Turning to `COCC1=C(C(=O)OC)C(c2ccccc2)N(C(C)=O)C(=O)N1` (centres undefined), the Potency result in assay [1], in [2], in assay [3] and in assay [4] was “inactive” in each case.
Consider `COC(=O)CCC(=O)OC1(C)C(=O)C=C2C=C(C3CC3)N(c3ccc(CO)cc3)C=C2C1=O` (centres undefined), for which the activity, negative = inhibition in [1] is -5.46% [at 1.12 µM]. In addition, the Potency entry in [2], in assay [3] and in assay [4] was “inactive” throughout.
Consider `COC1=C[C@@H](C(=O)N[C@H]2CCCC[C@H]2NC(C)=O)[C@@H](C)[C@H](c2ccccc2)CC1=O`, for which the Potency result in assay [1], in [2], in assay [3] and in assay [4] was “inactive” each time.
For the compound `COc1ccc2c(c1)C(=O)[C@@H](OC(=O)NCCc1ccc(OC)c(OC)c1)[C@H](c1ccc(OC)c(Br)c1)O2`, the Potency result in assay [1], in assay [2], in assay [3] and in assay [4] was “inactive” throughout.
As to `COc1ccc(NC(=O)N2CCc3nc(-c4ccc(OC)cc4C)c4c(c3C2)CO[C@@H](c2ccccc2)C4)cc1`, the Potency entry in assay [1], in [2], in assay [3] and in assay [4] was “inactive” throughout.
With `CC1(OC(=O)c2cnc3ccccc3n2)C(=O)C=C2C=C(c3ccc(C#N)cc3)OC=C2C1=O` (centres undefined), the Potency entry in [1], in assay [2], in assay [3] and in [4] was “inactive” in each case.
Consider `COC(=O)[C@@H]1[C@@H](c2ccccc2)NC(=O)N(CCc2cc(OC)c(OC)c(OC)c2)[C@@H]1C`, for which the Potency result in assay [1], in assay [2], in assay [3] and in assay [4] was “inactive” in each case.
In the case of `C#CCCCON=C1C[C@@H](O)[C@H](O)[C@H]2[C@@H]3C(=O)N(Cc4ccc5c(c4)OCO5)C(=O)[C@@H]3CC[C@H]12`, the Potency result in [1], in [2], in assay [3] and in assay [4] was “inactive” each time.
Regarding `COc1cc(CCN2C(=O)NC(c3ccccc3)C(C(C)=O)=C2C)cc(OC)c1OC` (centres undefined), the Potency entry in assay [1], in [2], in assay [3] and in assay [4] was “inactive” throughout.
For `C[C@H]1Cc2c(COc3ccccc3)nc3c(c2CO1)CN(S(=O)(=O)c1ccc2c(c1)OCCN2C)CC3`, the activity, negative = inhibition in assay [1] is -3.65% [at 1.12 µM]. Further, the Potency result in [2], in assay [3] and in [4] was “inactive” throughout.
`C#CCCCON=C1C[C@@H](O)[C@H](O)[C@H]2[C@@H]3C(=O)N(Cc4ccccc4)C(=O)[C@@H]3CC[C@H]12`: the Potency result in assay [1], in assay [2], in assay [3] and in assay [4] was “inactive” in each case.
`CC(CCN1CCCc2nc(C)c(C)cc21)=NOC[C@@H](O)[C@H]1O[C@@H]2OC(C)(C)O[C@H]2[C@@H]1O`: the Potency result in assay [1], in assay [2], in [3] and in assay [4] was “inactive” throughout.
As for `CC(C)OC(=O)[C@H](C)NC(=O)N1CCc2nc(-c3ccccc3)c3c(c2C1)CO[C@@H](C)C3`, the Potency result in assay [1], in assay [2], in assay [3] and in [4] was “inactive” throughout.
Turning to `COC(=O)C1=NOC2(C=C(Br)C(OC)=C(Br)C2=O)C1` (centres undefined), the activity change, negative = inhibition was -4.18% [at 11.4 µM] in assay [5] and -8.27% [at 11.4 µM] in [6]. Also, in [7], the activity, negative = inhibition was -27.3% [at 11.4 µM]. Moreover, the Potency result in assay [1], in assay [2], in [3] and in assay [4] was “inactive” each time.
Consider `COCCN1C(=O)N[C@@H](CCc2ccccc2)[C@H](C(=O)OC)[C@H]1C`, for which the Potency result in assay [1], in assay [8], in [9], in assay [3] and in assay [4] was “inactive” throughout.
On to `C=CC[C@@H]1C=C(C(=O)OC)N(C(=O)C(F)(F)F)[C@@H](c2ccccc2Br)[C@@H]1C`, for which the Potency result in [1], in assay [8], in assay [9] and in [4] was “inactive” throughout.
Take `COC(=O)CC=C[C@@H](C)[C@H](NC(=O)OCC(Cl)(Cl)Cl)c1ccc2ccccc2c1`: the Potency result in [1], in [8], in [9], in assay [3] and in assay [4] was “inactive” in each case.
As to `CCCCCCC1=Cc2cc(OC)c(OC)cc2C(C(C(C)=O)C(=O)OCC)O1` (centres undefined), the activity change, negative = inhibition in [5] was 25.3% [at 11.4 µM]. Besides, the activity change, positive = activation in assay [10] is -42.2% [at 11.4 µM]. Also, the Potency in [7] is 1580 nM (active). In addition, the Potency entry in assay [1], in [2] and in assay [4] was “inactive” in each case.
Take `C=C(CO[C@@H]1C=C[C@@H](c2ccccc2)O[C@@H]1CO)c1ccccc1`: the Potency entry in assay [1], in assay [8], in assay [9] and in [4] was “inactive” in each case.
In the case of `COC(=O)C(C(C)=O)C1c2ccccc2C=C(C)N1C(=O)OC` (centres undefined), the activity, negative = inhibition in assay [1] was -3.36% [at 1.12 µM]. Further, the Potency entry in [8], in assay [9], in assay [3] and in assay [4] was “inactive” each time.
In the case of `COc1ccc(COC(=O)NN=C2C[C@@H](O)[C@@H](O)[C@@H]3[C@H]4C(=O)N(C[C@@H]5CCCO5)C(=O)[C@@H]4CC[C@@H]23)cc1`, the Potency entry in [1], in assay [8] and in assay [4] was “inactive” throughout.
On to `C=CCOC(=O)N[C@@H](c1ccccc1)[C@@H](C)[N+](=O)[O-]`, for which the Potency result in assay [1], in [8], in assay [9] and in [4] was “inactive” each time.
As for `CCN1C(=O)NC(c2cccc(F)c2)C(C(C)=O)=C1C` (centres undefined), the Potency result in assay [1], in assay [8], in assay [9], in assay [3] and in assay [4] was “inactive” in each case.
For `CCOC(=O)CN1C(=O)[C@@]2(CC(C)=C[C@@H](COCc3ccccc3)O2)c2ccccc21`, the Potency result in [1], in assay [8], in assay [9], in assay [3] and in [4] was “inactive” throughout.
